Compound activity: PubChem BioAssay, National Center for Advancing Translational Sciences (NCATS)
LASV entry inh: qHTS for Inhibitors of binding or entry into cells for Lassa Virus; Lassa virus pseudotype entry inhibition, cell reporter; Potency, µM (top dose mostly 37.9 µM), actives largely listed as inhibitors; actives 1.2% (n = 300,000); calls by dose curve; tested in HEK293 cells; note: nearly all actives have a fitted effect of over 50% in size
SARS PLpro yeast: qHTS of Yeast-based Assay for SARS-CoV PLP; S. cerevisiae expressing SARS-CoV PLpro, growth rescue; Potency, µM (highest dose often 32.9 µM), most hits filed as activators; actives 0.19% (n = 330,000); calls by dose curve; note: nearly all actives have a fitted effect of over 55% in size
HCV inh: qHTS Assay for Inhibitors of Hepatitis C Virus (HCV) | actives 3.4% (n = 340,000) | Huh7.5.1 HCVcc-Cre infection, luciferase reporter, 44 h | Potency, µM (series often up to 41.8 µM), usual class: inhibitors; active = well fitted inhibition curve with a large enough effect; inconclusive = small, poorly fitted or top-dose-only effect, or another doubt; inactive = no such curve, though single readings can be large or run the other way
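Cells seeded at 1,000/well and cultured 4 h, then compounds added followed by HCVcc-Cre virus (~0.5 moi). After 44 h further culture, luciferase substrate was added, plates held 15 min at room temperature, and luminescence read for 15 sec.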
FMDV inh: High Throughput Screening for Foot and Mouth Disease Virus Antivirals; FMDV antiviral cell-based qHTS; AID 1159524, 2015; Potency, µM (top dose mostly 57.9 µM), actives largely listed as inhibitors; actives 1.2% (n = 410,000); calls by dose curve; tested in HEK293T cells; note: read-out not given here; nearly all actives have a fitted effect of over 45% in size
HCMV antiviral: qHTS Assay for inhibitors of the human cytomegalovirus (HCMV); HFF cells, HCMV-luciferase reporter, 72 h; active compounds read low; activity change, negative = inhibition, % at 57.5 µM; actives 4.5% (n = 410,000); in the data active = activity change below about -60%; inconclusive = no clear call, values can overlap the other calls; inactive = above about -39%
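Compounds were evaluated in HFFs infected with an HCMV luciferase reporter virus (MOI 1 PFU/cell). Luciferase in lysates collected 72 h post infection served as the replication measure.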
MARV entry inh: qHTS for inhibitors of binding or entry into cells for Marburg Virus. Marburg virus pseudotyped entry inhibition, cell reporter. Potency, µM (doses to about 37.8 µM), actives largely listed as inhibitors. actives 1.8% (n = 300,000); calls by dose curve; tested in HEK293 cells
Each line names hits and unclear results; the compound was inactive in the other large screens. Hits are enriched below; roughly 8% of the tested compounds scored in any of these assays.

COC(=O)[C@]1(C#N)[C@H](CC(C)C)C(=O)N(Cc2ccc(Cl)cc2)[C@@H]1c1ccc(OC)cc1	none (no result: LASV entry inh, SARS PLpro yeast, HCV inh, FMDV inh, MARV entry inh)
CC(c1ccccc1)N1CCn2c(nc3cc(NC(=O)c4cccs4)ccc32)C1 (stereo unspecified)	HCV inh 10µM, HCMV antiviral -73.2 (no result: FMDV inh)
CC(C)(C)C(=O)Cn1c(=O)n(-c2ccc(Cl)cc2)c(=O)c2c3c(sc21)CCCC3	none (no result: SARS PLpro yeast, HCV inh)
COc1ccc(/C=C/c2ccc3cccc(O)c3n2)cc1Br	HCV inh inconclusive (no result: LASV entry inh, MARV entry inh)
COc1cc(/C=C/c2ccc3cccc(O)c3n2)cc(Br)c1OC	HCV inh 11.2µM, HCMV antiviral inconclusive, MARV entry inh inconclusive
Cc1ccc(NC(=O)CCSc2nc(-c3ccco3)cc(C(F)(F)F)n2)cc1F	MARV entry inh inconclusive (no result: SARS PLpro yeast, HCV inh)
CCOc1ccc2nc(N[C@@](NC(C)=O)(C(=O)OC)C(F)(F)F)sc2c1	none (no result: LASV entry inh, SARS PLpro yeast, HCV inh, FMDV inh, HCMV antiviral)
CCOc1cc(/C=C/C(=O)c2ccc(OC)c(CN3CCOCC3)c2)cc(Br)c1O	LASV entry inh inconclusive, HCV inh inconclusive, HCMV antiviral -98.0, MARV entry inh inconclusive
CC(C)(C)c1cnnn1-c1cccc([N+](=O)[O-])c1	HCMV antiviral -66.1
CCOC(=O)C1CCN(Cc2cnc(Oc3ccc(C(C)(C)C)cc3)s2)CC1	LASV entry inh 9.2µM
Cc1cccc(C)c1NC(=O)C1(C)CN(S(C)(=O)=O)CC(=O)N1CCc1ccc(O)cc1 (stereo unspecified)	none (no result: LASV entry inh, SARS PLpro yeast, HCV inh, MARV entry inh)
COc1ccc2cc(C(=O)C3CCCN(C4CCOCC4)C3)ccc2c1 (stereo unspecified)	MARV entry inh 7.94µM
CN(C(=O)CSc1nc2ccc(NC(=O)c3cccs3)cc2s1)c1ccccc1	LASV entry inh inconclusive, FMDV inh inconclusive, HCMV antiviral -75.7 (no result: SARS PLpro yeast, HCV inh)
COc1c(C)cc(C(=O)C2CCCN(Cc3cnc(N4CCOCC4)s3)C2)cc1C (stereo unspecified)	HCV inh 11.2µM (no result: LASV entry inh, MARV entry inh)
COc1cc(OC)cc(C(=O)N2CC(=O)Nc3ccccc32)c1	HCMV antiviral inconclusive, MARV entry inh inconclusive
O=C(O)[C@@H](O)c1ccco1	none (no result: LASV entry inh, SARS PLpro yeast, HCV inh, FMDV inh, HCMV antiviral)
CC(C)c1ccc(NC(=O)c2cc(S(=O)(=O)NCc3ccccc3Cl)ccc2F)cc1	LASV entry inh inconclusive, HCMV antiviral -81.6 (no result: SARS PLpro yeast, HCV inh, MARV entry inh)
COc1ccccc1CNC(=O)c1cnc2c(-c3ccccc3)c(C)nn2c1C	none (no result: SARS PLpro yeast, HCV inh, MARV entry inh)
O=C1CCC[C@H]2[C@@H](Cc3ccccc3)[C@H](NCc3cccs3)CC[C@]23CCCN13	none (no result: LASV entry inh, SARS PLpro yeast, HCV inh, FMDV inh, MARV entry inh)
C[N+](C)(C)CCCCCCCCCC[N+](C)(C)C	none
COc1ccc(N2C(=O)[C@@H]3C[C@H]2CN3Cc2ccc3nccnc3c2)cc1Cl	none (no result: LASV entry inh, SARS PLpro yeast, HCV inh, HCMV antiviral, MARV entry inh)
COc1cc(C2N(Cc3ccccc3)CCN2Cc2ccccc2)ccc1OC(C)=O	none (no result: LASV entry inh, MARV entry inh)
Cc1nnc(SC(=O)N2c3ccccc3Sc3ccccc32)s1	LASV entry inh 20.6µM, HCV inh inconclusive, HCMV antiviral inconclusive, MARV entry inh inconclusive (no result: FMDV inh)
O=C(COc1coc(CN2CCN(c3ccccc3)CC2)cc1=O)Nc1ccc(F)cc1	HCV inh inconclusive, HCMV antiviral -83.3
CC(C)c1ccc2[nH]c(O)c(N=NC(=O)c3cccc(S(=O)(=O)N4CCCCC4)c3)c2c1	LASV entry inh inconclusive, HCV inh 11.2µM, FMDV inh inconclusive, MARV entry inh 10µM
Cc1cccc(NC(=O)CSc2nc3ccc(NC(=O)c4ccco4)cc3s2)c1	FMDV inh 25.1µM, HCMV antiviral inconclusive, MARV entry inh inconclusive (no result: SARS PLpro yeast, HCV inh)
CCc1ccc2oc(-c3ccc(C)c(NC(=O)c4cc([N+](=O)[O-])ccc4N4CCOCC4)c3)nc2c1	HCMV antiviral inconclusive, MARV entry inh inconclusive (no result: SARS PLpro yeast, HCV inh)
O=C(N=Nc1c(O)[nH]c2ccccc12)c1cccc(S(=O)(=O)N2CCCCC2)c1	none
COc1cccc(NC(=O)CSc2nc3ccc(NC(=O)c4ccco4)cc3s2)c1	FMDV inh 39.8µM, MARV entry inh inconclusive (no result: SARS PLpro yeast, HCV inh)
CCOc1ccccc1NC(=O)COc1coc(CN2CCc3ccccc32)cc1=O	HCV inh 7.94µM, MARV entry inh inconclusive
CCOC(=O)c1ccccc1NC(=O)COc1coc(CN2CCc3ccccc32)cc1=O	HCV inh inconclusive, MARV entry inh inconclusive
COc1c(C)cc(C(=O)C2CCCN(C(=O)c3ccoc3)C2)cc1C (stereo unspecified)	HCMV antiviral -81.3
CC#CC[N+](C)(C)CCCCCCCCCC	LASV entry inh inconclusive, HCV inh inconclusive, HCMV antiviral -65.0, MARV entry inh inconclusive
COc1cc(C2N(c3ccccc3)CCN2c2ccccc2)ccc1OC(C)=O	HCMV antiviral -62.8
CCOc1cc(/C=N/NC(=O)c2ccc(CN3CCOCC3)cc2)ccc1OC	HCV inh inconclusive, FMDV inh inconclusive, MARV entry inh inconclusive
COc1ccccc1Nc1nc(C)nc(N)c1S(=O)(=O)c1ccccc1	none (no result: SARS PLpro yeast, HCV inh)
COCCN1CCn2c(nc3cc(NC(=O)c4cccs4)ccc32)C1	LASV entry inh inconclusive (no result: FMDV inh)
O=C(/C(=N\Nc1ccc([N+](=O)[O-])cc1)Sc1nnnn1-c1ccccc1)c1ccccc1	FMDV inh inconclusive, MARV entry inh 0.891µM
C#CC[N+](C)(C)CCCCCCCCC	HCV inh inconclusive, HCMV antiviral -94.7, MARV entry inh inconclusive
COc1ccc2c([N+](=O)[O-])c(-c3ccccc3)[nH]c2c1	none (no result: LASV entry inh, SARS PLpro yeast, HCV inh, FMDV inh, MARV entry inh)
CCOc1ccc(-n2c(SCC(=O)Nc3ccc(F)cc3)nc3c([nH]c4ccccc43)c2=O)cc1	none (no result: SARS PLpro yeast, HCV inh, MARV entry inh)
COc1cc(CN(C(=O)COc2ccc(F)cc2)c2ccccn2)cc(OC)c1OC	none (no result: SARS PLpro yeast, HCV inh)
CC(C)(C)c1ccc(OCCNC(=S)NC(=O)c2cccnc2)cc1	MARV entry inh inconclusive
COC(=O)N[C@@H](c1ccco1)[C@]1(C(C)=O)CCCC1=O	none (no result: LASV entry inh, SARS PLpro yeast, HCV inh, FMDV inh, HCMV antiviral)
CC(=O)Nc1ccc2nc(SCCOc3ccccc3)sc2c1	HCMV antiviral -78.2 (no result: SARS PLpro yeast, HCV inh)
COc1ccc2cc(C(=O)C3CCCN(Cc4cnc(C)s4)C3)ccc2c1 (stereo unspecified)	LASV entry inh inconclusive, HCV inh 11.2µM, HCMV antiviral -78.4
Clc1cccc(Cl)c1C1N2CCCN12 (stereo unspecified)	HCMV antiviral -63.1
COc1cc(CN2CCCC(C(=O)c3ccccc3SC)C2)cc(OC)c1 (stereo unspecified)	HCV inh 11.2µM (no result: LASV entry inh, MARV entry inh)
CC(C)CO/N=C1\C[C@@H](O)[C@@H](O)[C@@H]2[C@@H]3C(=O)N(C4CCCCC4)C(=O)[C@@H]3CC[C@H]12	none (no result: LASV entry inh, SARS PLpro yeast, HCV inh, FMDV inh, HCMV antiviral)
Cc1ncc(CN2CCCC(C(=O)c3ccc(C(C)(C)C)cc3)C2)s1 (stereo unspecified)	HCV inh 11.2µM, FMDV inh inconclusive, HCMV antiviral inconclusive (no result: LASV entry inh, MARV entry inh)
COc1cccc(C(=O)C2CCCN(Cc3cccc(OCCO)c3)C2)c1 (stereo unspecified)	none
COc1ccc(N2CCN(C(=O)C3CCN(S(=O)(=O)c4ccc5c(c4)CC(C)N5C(=O)C4CC4)CC3)CC2)cc1 (stereo unspecified)	none (no result: LASV entry inh, SARS PLpro yeast, HCV inh, FMDV inh, MARV entry inh)
